Only some compounds are listed: those with a hit (about 2.4% of all), similar ones and a draw of the others.
TGFb inhibitor – qHTS for Inhibitors of TGF-b; Potency, µM (doses to about 46.1 µM), inactives show at the top dose activity, negative = inhibition, actives largely listed as inhibitors; AID 588855, 2011; HepG2 CAGA-GFP TGF-b/SMAD3 reporter, GFP fluorescence, 18 h; TGF-beta stimulated, 500 pg/mL final; 410,000 compounds, 1.2% hits; also: % is scaled to controls: 0 for no effect and ±100 for the full control effect; nearly all actives have a fitted effect of over 65% in size
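HEPG2 CAGA-GFP, 1000 cells/well; 2 h settle, 37 C; cpd via pin tool; TGF-b 500 pg/mL final; 18 h, 37 C; GFP imaging ex488/em500-530; %Activity normalised to -TGF-b and +DMSO controls; CRC fit, curve class.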
HepG2 viability – qHTS for Inhibitors of TGF-b: Cytotox Counterscreen. HepG2 CAGA-GFP viability, ATP luminescence, 18 h. Potency, µM (titrated, usually from 46.1 µM), without a hit: top-dose activity change, negative = cytotoxicity, usual class: cytotoxic. 410,000 compounds, 0.76% hits. AID 588856, 2011
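HepG2 CAGA-GFP cells (1000/well, DMEM with 1% FBS) received compound, then TGF-beta at 500 pg/mL final, and were incubated 18 hours at 37 degrees C. Viability was read by CellTiter-Glo luminescence. Media-only wells were set as complete cell-killing and DMSO as no toxicity.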
ATXN viability – Viability Counterscreen for Primary qHTS for Inhibitors of ATXN expression. S2 cells (HEK-293 line with an ATXN2-luciferase reporter) viability, CellTiter-Fluor protease fluorescence, 24 h. Potency, µM (top dose mostly 56.7 µM), actives largely listed as cytotoxic. 400,000 compounds, 0.49% hits; also: nearly all actives have a fitted effect of over 40% in size
ATXN2 expr inh – Primary qHTS for Inhibitors of ATXN expression; HEK-293 ATXN2-luciferase reporter, luminescence, 24 h; Potency, µM (doses to about 57 µM), inactives show at the highest dose activity change, negative = inhibition, usual class: inhibitors; 360,000 compounds, 0.72% hits; AID 1745845, 2022; also: % is scaled to controls: 0 for no effect and ±100 for the full control effect; nearly all actives have a fitted effect of over 55% in size
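qHTS (up to 57 uM final) was run with 24 h compound exposure of reporter cells at 37 °C. Each well was multiplexed: SteadyGlo luminescence measured ATXN2-luciferase expression after a fluorogenic Gly-Phe-AFC viability readout (25 uM final).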
Anesthetic bind – qHTS Assay for Identification of Novel General Anesthetics. Ferritin light chain (Equus caballus), P02791. apoferritin/1-aminoanthracene competitive binding, fluorescence. Potency, µM (top dose mostly 77.5 µM), inactives show at the highest dose activity change, negative = displacement, actives largely listed as inhibitors. 350,000 compounds, 0.074% hits. AID 485281, 2010; also: % is scaled to controls: 0 for no effect and ±100 for the full control effect; nearly all actives have a fitted effect of over 20% in size
Target sequence (P02791 2-175 limits assumed): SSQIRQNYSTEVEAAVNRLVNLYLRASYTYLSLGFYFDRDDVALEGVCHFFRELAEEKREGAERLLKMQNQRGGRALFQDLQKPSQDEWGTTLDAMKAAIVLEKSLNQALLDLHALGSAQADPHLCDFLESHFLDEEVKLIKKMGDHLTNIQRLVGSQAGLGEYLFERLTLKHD
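Read-out: endpoint 1-AMA fluorescence, excitation 380 nm and emission 535 nm, after compounds sit 10 min at room temperature with 10 uM horse-spleen apoferritin in 50% saturated 1-AMA/PBS. Values come from four-parameter Hill fits.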
Numbers without * were called inactive; ! = not confirmed by another sample. Calls follow the shape of the dose curve; as a rule, active = well fitted curve in the direction sought with a large enough effect; inconclusive = small, poorly fitted or top-dose-only effect, or another doubt; inactive = no such curve, though single readings can be large; an effect the other way counts as inactive or inconclusive. Potency is read from the fitted curve at half-maximal effect.

What do the screens show for `C[C@H]1CCCC=CC2C[C@H](O)C[C@@H]2[C@H](O)C=CC(=O)O1` (stereo partly specified)?
TGFb inhibitor: 0.126µM*; HepG2 viability: -43.1%; ATXN2 expr inh: inconclusive

What do the screens show for `Fc1ccc([C@@H]2CCNC[C@H]2COc2ccc3c(c2)OCO3)cc1`?
TGFb inhibitor: inconclusive; HepG2 viability: 11.2µM*!; ATXN viability: 28.2µM*; ATXN2 expr inh: 31.6µM*!; Anesthetic bind: -9.6%

What do the screens show for `CN1CCC(c2c[nH]c3ccc(O)cc23)CC1`?
TGFb inhibitor: 16.3%; HepG2 viability: 1.8%; ATXN viability: inactive; ATXN2 expr inh: 2.4%

How did CCOC(=O)c1ccc(N2C(=O)c3n[nH]c(-c4cccs4)c3C2c2ccc(OC)cc2OC)cc1 (stereo unspecified) do in these assays?
TGFb inhibitor: 5.01µM*; HepG2 viability: -23.5%; ATXN viability: inactive; ATXN2 expr inh: 7.7%; Anesthetic bind: -14.6%

What do the screens show for `C=CC[C@@H](CC(=O)N(CCO)Cc1ccccc1)C(=O)NC[C@H](OC(=O)[C@@H](CC=C)CC(=O)OC(C)(C)C)c1ccccc1`?
TGFb inhibitor: inconclusive; HepG2 viability: -10.3%; ATXN viability: inconclusive; ATXN2 expr inh: inconclusive

How did COC(=O)C1=C(c2ccc(F)cc2OCc2ccccc2)C[C@@H]2CC[C@H]1N2C(=O)NCc1ccccc1 do in these assays?
TGFb inhibitor: inconclusive; HepG2 viability: -20.7%; ATXN viability: inconclusive; ATXN2 expr inh: inconclusive

Results for C[N+](C)(C)CCCl ?
Anesthetic bind: -7.9%

How did CCOC(=O)[C@]12Cc3cc(OC)ccc3[C@H]1N(C1CCCCC1)C(=O)c1ccccc12 do in these assays?
ATXN viability: 7.08µM*; ATXN2 expr inh: 4.47µM*

How did CC/C(=C\C=C\[C@@H]1C=C[C@@H]2CCC[C@H]2[C@@H]1C(=O)c1ccc[nH]1)[C@@H]1O[C@@H]([C@@H](C)C(=O)O)CC[C@@H]1C do in these assays?
TGFb inhibitor: 11.2µM*; HepG2 viability: 15.8µM*; ATXN viability: inconclusive; ATXN2 expr inh: inconclusive; Anesthetic bind: -17.3%

Results for COc1cc(OC)c(OC)cc1CNC(C)C(O)c1ccccc1 (stereo unspecified) ?
TGFb inhibitor: -1.3%; HepG2 viability: -32.3%; ATXN viability: inactive; ATXN2 expr inh: -4.0%; Anesthetic bind: -6.6%

Results for O=C1CC[C@]2(O)C3Cc4ccc(O)c5c4C2(CCN3CC2CC2)C1O5 (stereo partly specified) ?
Anesthetic bind: -3.5%

What do the screens show for `COC(=O)C1=C(c2cccc(C#N)c2)C[C@@H]2CC[C@H]1N2C(=O)NCc1cc(C)oc1C(F)(F)F`?
TGFb inhibitor: -8.1%; HepG2 viability: -35.8%; ATXN viability: inactive; ATXN2 expr inh: -12.3%

How did C[C@]12CCC3C(CCC4=CC(O)CC[C@@]43/C=N/O)C1(O)CCC2C1=CC(=O)OC1 (stereo partly specified) do in these assays?
TGFb inhibitor: 7.94µM*; HepG2 viability: -53.5%; ATXN viability: inactive; ATXN2 expr inh: inconclusive; Anesthetic bind: -3.0%

What do the screens show for `Cn1ncnc2c(=O)n(C)c(=O)nc1-2`?
TGFb inhibitor: 0.112µM*; HepG2 viability: 0.199µM*; ATXN viability: 4.47µM*; ATXN2 expr inh: 3.55µM*; Anesthetic bind: -9.1%

How did CCCCCCCCCCCC[N+](C)(C)CCOc1ccccc1 do in these assays?
ATXN viability: inconclusive; ATXN2 expr inh: 31.6µM*

What do the screens show for `CNC(=O)N1N=C(c2ccc(N)cc2)c2cc3c(cc2CC1C)OCO3` (stereo unspecified)?
ATXN2 expr inh: 87.1%

Results for COc1cccc(C(=O)CCN[C@@H](C)[C@H](O)c2ccccc2)c1 ?
ATXN viability: 31.6µM*!; ATXN2 expr inh: inconclusive

Results for CCOC(=O)[C@]12Cc3cc(Cl)ccc3[C@H]1N(C1CCCCC1)C(=O)c1ccccc12 ?
ATXN viability: 3.55µM*; ATXN2 expr inh: 3.16µM*
